In article PMC7862700, “An all-to-all approach to the identification of sequence-specific readers for epigenetic DNA modifications on cytosine” one finds binding signal data, which are given here for seven sequences.

Holding throughout (test): DAPPL (digital affinity profiling via proximity ligation, sequencing); 10 mM Tris-HCl pH 7.5, 50 mM NaCl, 1 mM DTT, 4% glycerol, room temperature, 30 min; GST-TFs on glutathione beads, 16-mer random dsDNA library, 0.1% formaldehyde crosslink after washing; high values mean tight binding
Common to all, as to settings: protein: recombinant; tags: N-terminal GST; dsDNA, one strand shown

For one experiment, the target named is T1, FLI1 (Homo sapiens, UniProt Q01543 1-452).
T1 sequence: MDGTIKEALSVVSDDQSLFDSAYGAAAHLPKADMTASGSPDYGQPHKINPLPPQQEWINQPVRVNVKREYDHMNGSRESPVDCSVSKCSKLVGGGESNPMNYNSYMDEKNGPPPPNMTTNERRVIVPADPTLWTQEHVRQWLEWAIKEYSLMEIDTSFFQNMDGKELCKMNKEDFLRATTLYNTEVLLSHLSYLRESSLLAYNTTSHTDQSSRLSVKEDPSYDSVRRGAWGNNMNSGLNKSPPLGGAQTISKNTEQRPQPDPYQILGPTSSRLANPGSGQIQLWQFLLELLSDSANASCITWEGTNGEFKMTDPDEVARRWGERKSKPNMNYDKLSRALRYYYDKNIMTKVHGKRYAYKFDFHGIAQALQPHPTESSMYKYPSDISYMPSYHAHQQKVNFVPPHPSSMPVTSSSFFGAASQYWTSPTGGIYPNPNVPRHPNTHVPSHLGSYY
The procedure, abridged: (§1)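 Pools of DNA-barcoded human transcription factors, expressed in yeast as GST fusions on glutathione beads and combined with a tag-only sample, were incubated with 200 nmole of a 16-mer random double-stranded DNA library. Incubation took 30 min at room temperature in Tris/NaCl/DTT/glycerol buffer and was followed by washing, 0.1% formaldehyde crosslinking, proximity ligation (BsaI/T4 ligase, 1 h, 37 °C), PCR amplification and sequencing on an Illumina NextSeq500. Binding signal is the ratio of a hexamer's read frequency for a factor to its frequency for the tag-only sample.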

Another experiment concerns the target T2, ELK1 (Homo sapiens, UniProt P19419 1-428).
T2 sequence: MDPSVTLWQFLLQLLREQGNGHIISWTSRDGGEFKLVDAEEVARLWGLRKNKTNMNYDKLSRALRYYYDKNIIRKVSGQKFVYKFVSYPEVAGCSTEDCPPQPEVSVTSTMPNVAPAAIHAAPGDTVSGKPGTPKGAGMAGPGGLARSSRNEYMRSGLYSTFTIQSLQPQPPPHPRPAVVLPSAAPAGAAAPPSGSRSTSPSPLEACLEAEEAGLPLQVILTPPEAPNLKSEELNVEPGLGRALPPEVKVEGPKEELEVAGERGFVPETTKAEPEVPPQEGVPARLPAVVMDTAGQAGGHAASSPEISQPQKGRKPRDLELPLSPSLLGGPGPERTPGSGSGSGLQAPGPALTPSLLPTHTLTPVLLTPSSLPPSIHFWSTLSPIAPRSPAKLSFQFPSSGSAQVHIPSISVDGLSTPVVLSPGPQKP
A digest of the protocol:
as §1

Another experiment deals with T3, GABPA (Homo sapiens, UniProt Q06546 1-454).
T3 sequence: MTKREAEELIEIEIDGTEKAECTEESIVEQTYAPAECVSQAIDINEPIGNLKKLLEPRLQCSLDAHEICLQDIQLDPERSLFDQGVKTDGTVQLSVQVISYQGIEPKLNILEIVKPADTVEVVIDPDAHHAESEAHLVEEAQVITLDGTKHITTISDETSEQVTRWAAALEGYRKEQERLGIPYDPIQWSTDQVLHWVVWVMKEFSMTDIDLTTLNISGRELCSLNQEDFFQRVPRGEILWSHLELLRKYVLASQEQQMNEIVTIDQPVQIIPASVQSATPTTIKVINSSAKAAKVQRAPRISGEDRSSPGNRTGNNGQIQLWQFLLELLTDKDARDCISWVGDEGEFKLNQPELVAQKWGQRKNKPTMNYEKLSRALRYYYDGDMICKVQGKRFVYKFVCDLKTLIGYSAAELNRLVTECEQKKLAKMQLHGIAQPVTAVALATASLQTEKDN
A digest of the protocol:
as §1

Another experiment has as its target T4, ERG (Homo sapiens, UniProt P11308 1-479).
T4 sequence: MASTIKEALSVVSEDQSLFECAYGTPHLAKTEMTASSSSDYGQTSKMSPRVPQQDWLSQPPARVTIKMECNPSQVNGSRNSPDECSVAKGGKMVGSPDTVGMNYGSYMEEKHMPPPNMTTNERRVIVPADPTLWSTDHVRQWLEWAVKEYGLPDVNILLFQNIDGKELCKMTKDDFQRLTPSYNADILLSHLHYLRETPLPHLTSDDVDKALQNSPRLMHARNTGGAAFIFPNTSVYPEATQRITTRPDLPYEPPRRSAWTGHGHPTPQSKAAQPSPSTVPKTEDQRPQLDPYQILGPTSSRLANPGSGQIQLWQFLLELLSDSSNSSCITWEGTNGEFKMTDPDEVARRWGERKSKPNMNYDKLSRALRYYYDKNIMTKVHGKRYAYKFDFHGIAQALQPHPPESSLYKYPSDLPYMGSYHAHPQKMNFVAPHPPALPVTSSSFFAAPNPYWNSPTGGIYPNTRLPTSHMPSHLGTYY
The procedure, abridged:
as §1

The target of a further experiment is ELF1 (Homo sapiens, UniProt P32519 1-619). A digest of the protocol:
as §1

Another experiment addresses T5, EHF (Homo sapiens, UniProt Q9NZC4 1-300).
T5 sequence: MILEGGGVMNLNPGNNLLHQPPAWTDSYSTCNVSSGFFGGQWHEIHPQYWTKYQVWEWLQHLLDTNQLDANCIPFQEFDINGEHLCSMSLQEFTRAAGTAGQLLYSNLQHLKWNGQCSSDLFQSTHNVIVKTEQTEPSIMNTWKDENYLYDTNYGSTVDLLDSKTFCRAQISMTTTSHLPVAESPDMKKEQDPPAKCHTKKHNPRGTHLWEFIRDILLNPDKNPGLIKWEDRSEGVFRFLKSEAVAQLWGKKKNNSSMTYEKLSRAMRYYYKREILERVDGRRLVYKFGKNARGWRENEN
The procedure, abridged:
as §1

Another experiment concerns the target SPI1 (Homo sapiens, UniProt P17947 1-270). The procedure, abridged:
as §1

The next experiment deals with SPIB (Homo sapiens, UniProt Q01892 1-262). The procedure, abridged:
as §1

The next experiment addresses T6, ELK3 (Homo sapiens, UniProt P41970 1-407).
T6 sequence: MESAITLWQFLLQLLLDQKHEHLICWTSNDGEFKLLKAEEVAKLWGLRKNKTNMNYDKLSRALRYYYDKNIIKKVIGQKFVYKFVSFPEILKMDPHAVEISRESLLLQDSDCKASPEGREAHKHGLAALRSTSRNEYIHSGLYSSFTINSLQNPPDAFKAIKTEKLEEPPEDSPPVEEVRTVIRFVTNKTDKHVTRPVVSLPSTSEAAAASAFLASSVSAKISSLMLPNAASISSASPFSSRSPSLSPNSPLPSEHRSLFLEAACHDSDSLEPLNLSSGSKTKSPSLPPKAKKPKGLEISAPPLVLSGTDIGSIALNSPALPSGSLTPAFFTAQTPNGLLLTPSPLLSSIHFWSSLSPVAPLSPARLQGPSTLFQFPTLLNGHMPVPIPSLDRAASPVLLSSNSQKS
A digest of the protocol:
as §1

Sequence of ELF1 (P32519 whole entry): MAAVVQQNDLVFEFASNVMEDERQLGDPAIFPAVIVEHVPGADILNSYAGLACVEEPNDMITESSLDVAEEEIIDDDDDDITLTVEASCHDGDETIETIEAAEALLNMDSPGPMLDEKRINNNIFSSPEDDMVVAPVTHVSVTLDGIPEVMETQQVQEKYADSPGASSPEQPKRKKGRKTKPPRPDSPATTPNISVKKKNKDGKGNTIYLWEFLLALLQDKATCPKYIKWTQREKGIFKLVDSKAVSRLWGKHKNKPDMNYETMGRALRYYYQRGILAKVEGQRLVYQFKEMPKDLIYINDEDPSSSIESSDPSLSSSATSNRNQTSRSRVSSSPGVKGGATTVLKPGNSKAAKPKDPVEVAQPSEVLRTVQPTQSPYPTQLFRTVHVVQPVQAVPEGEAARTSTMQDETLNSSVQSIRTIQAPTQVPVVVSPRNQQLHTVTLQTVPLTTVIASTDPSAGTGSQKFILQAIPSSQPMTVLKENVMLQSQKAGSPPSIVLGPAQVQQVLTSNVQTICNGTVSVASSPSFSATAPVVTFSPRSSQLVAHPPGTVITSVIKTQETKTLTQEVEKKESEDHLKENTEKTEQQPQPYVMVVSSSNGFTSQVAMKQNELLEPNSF
Sequence of SPIB (Q01892 whole entry): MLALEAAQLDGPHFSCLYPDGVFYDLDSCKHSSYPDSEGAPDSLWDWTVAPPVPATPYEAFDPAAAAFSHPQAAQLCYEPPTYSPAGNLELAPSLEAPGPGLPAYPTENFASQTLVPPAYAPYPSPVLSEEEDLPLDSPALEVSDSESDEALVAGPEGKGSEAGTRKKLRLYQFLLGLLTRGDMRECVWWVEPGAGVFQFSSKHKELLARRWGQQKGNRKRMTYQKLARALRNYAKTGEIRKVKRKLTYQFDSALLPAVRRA

As for TCCACG, the binding signal with FLI1 was 1.09 fold enrichment (6-mer frequency, TF over GST control); with ELK1, 1.08 fold enrichment (6-mer frequency, TF over GST control); in the experiment with GABPA, 1.2 fold enrichment (6-mer frequency, TF over GST control); in the experiment with ERG it was 1.09 fold enrichment (6-mer frequency, TF over GST control); with ELF1, 1.09 fold enrichment (6-mer frequency, TF over GST control); with EHF, 1.06 fold enrichment (6-mer frequency, TF over GST control). The binding signal with SPI1 is 1.06 fold enrichment (6-mer frequency, TF over GST control); with SPIB, 1.11 fold enrichment (6-mer frequency, TF over GST control); with ELK3, 1.14 fold enrichment (6-mer frequency, TF over GST control).
On to CCTTCA, for which the binding signal with FLI1 is 1.49 fold enrichment (6-mer frequency, TF over GST control); in the experiment with ELK1 it was 1.43 fold enrichment (6-mer frequency, TF over GST control); in the experiment with GABPA, 1.46 fold enrichment (6-mer frequency, TF over GST control); in the experiment with ERG it was 1.45 fold enrichment (6-mer frequency, TF over GST control); with ELF1, 1.51 fold enrichment (6-mer frequency, TF over GST control); with EHF, 1.26 fold enrichment (6-mer frequency, TF over GST control). In addition, the binding signal was 1.36 fold enrichment (6-mer frequency, TF over GST control) with SPI1; 1.46 fold enrichment (6-mer frequency, TF over GST control) in the experiment with SPIB; 1.16 fold enrichment (6-mer frequency, TF over GST control) in the experiment with ELK3.
As to AGGAAA, the binding signal is 1.32 fold enrichment (6-mer frequency, TF over GST control) with FLI1; 1.28 fold enrichment (6-mer frequency, TF over GST control) with ELK1; 1.31 fold enrichment (6-mer frequency, TF over GST control) in the experiment with GABPA; 1.62 fold enrichment (6-mer frequency, TF over GST control) in the experiment with ERG; 1.27 fold enrichment (6-mer frequency, TF over GST control) with ELF1; 1.63 fold enrichment (6-mer frequency, TF over GST control) with EHF. For the same sequence, the binding signal was 1.43 fold enrichment (6-mer frequency, TF over GST control) with SPI1; 1.49 fold enrichment (6-mer frequency, TF over GST control) with SPIB; 1.34 fold enrichment (6-mer frequency, TF over GST control) with ELK3.
Consider GCTTGG, for which the binding signal with FLI1 is 1.19 fold enrichment (6-mer frequency, TF over GST control); in the experiment with ELK1 it was 1.15 fold enrichment (6-mer frequency, TF over GST control); with GABPA it was 1.12 fold enrichment (6-mer frequency, TF over GST control); with ERG, 1.09 fold enrichment (6-mer frequency, TF over GST control); with ELF1, 1.08 fold enrichment (6-mer frequency, TF over GST control); with EHF, 1.05 fold enrichment (6-mer frequency, TF over GST control). Moreover, the binding signal with SPI1 was 1.04 fold enrichment (6-mer frequency, TF over GST control); in the experiment with SPIB, 1.16 fold enrichment (6-mer frequency, TF over GST control); with ELK3, 1.15 fold enrichment (6-mer frequency, TF over GST control).
Take TTTCCA: the binding signal was 1.37 fold enrichment (6-mer frequency, TF over GST control) with FLI1; 1.31 fold enrichment (6-mer frequency, TF over GST control) with ELK1; 1.39 fold enrichment (6-mer frequency, TF over GST control) with GABPA; 1.23 fold enrichment (6-mer frequency, TF over GST control) with ERG; 1.36 fold enrichment (6-mer frequency, TF over GST control) in the experiment with ELF1; 1.27 fold enrichment (6-mer frequency, TF over GST control) with EHF. Moreover, the binding signal in the experiment with SPI1 is 1.37 fold enrichment (6-mer frequency, TF over GST control); in the experiment with SPIB it was 1.39 fold enrichment (6-mer frequency, TF over GST control); with ELK3, 1.31 fold enrichment (6-mer frequency, TF over GST control).
As to GGATGT, the binding signal is 1.5 fold enrichment (6-mer frequency, TF over GST control) with FLI1; 1.7 fold enrichment (6-mer frequency, TF over GST control) with ELK1; 1.39 fold enrichment (6-mer frequency, TF over GST control) in the experiment with GABPA; 1.82 fold enrichment (6-mer frequency, TF over GST control) in the experiment with ERG; 1.44 fold enrichment (6-mer frequency, TF over GST control) with ELF1; 1.74 fold enrichment (6-mer frequency, TF over GST control) in the experiment with EHF. For the same sequence, the binding signal was 1.53 fold enrichment (6-mer frequency, TF over GST control) with SPI1; 1.61 fold enrichment (6-mer frequency, TF over GST control) with SPIB; 1.65 fold enrichment (6-mer frequency, TF over GST control) in the experiment with ELK3.
As to GGACAT, the binding signal with FLI1 was 1.19 fold enrichment (6-mer frequency, TF over GST control); with ELK1, 1.19 fold enrichment (6-mer frequency, TF over GST control); with GABPA, 1.24 fold enrichment (6-mer frequency, TF over GST control); with ERG it was 1.24 fold enrichment (6-mer frequency, TF over GST control); in the experiment with ELF1, 1.19 fold enrichment (6-mer frequency, TF over GST control); with EHF, 1.19 fold enrichment (6-mer frequency, TF over GST control). Moreover, the binding signal is 1.13 fold enrichment (6-mer frequency, TF over GST control) with SPI1; 1.14 fold enrichment (6-mer frequency, TF over GST control) in the experiment with SPIB; 1.19 fold enrichment (6-mer frequency, TF over GST control) with ELK3.
